# Experimental data reported in PubChem BioAssay (NCATS).
# Records with an inconclusive call do not appear. Entries that show only a call come without a potency. Active and inactive are the calls of the source. The call rests on the fitted dose curve; in most records, active means well fitted curve in either direction with a large enough effect (not every such curve was filed as active); inconclusive means small, poorly fitted or top-dose-only effect, or another doubt; inactive means flat fitted curve, though single readings scatter.
# Molecular target: Mitogen-activated protein kinase 10 (Mus musculus) (UniProt Q61831)
# Experiment: JNK3 AlphaScreen Assay (AID 530);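 further: kinase came from lysate of stimulated human HepG2 cells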
# Conditions: JNK3 lysate, c-Jun phosphorylation; series mostly up to 25.6 µM
# Excerpt: NIH Chemical Genomics Center [NCGC]
# NIH Molecular Libraries Screening Centers Network [MLSCN]
# The c-jun N-terminal kinase (JNK) family are serine/threonine protein kinases that phosphorylate c-jun, a component of the transcription factor […] (AP-1). JNK kinases are members of the mitogen-activated protein kinase family including the extracellular regulated kinases and p38 kinases. Three JNK genes (JNK 1, 2, and 3) have been identified in humans so far. JNK1 and JNK2 have a broad distribution and JNK3 is primarily found in neuronal tissues and cardiac myocytes.
# JNK3 has been under consideration as a target for the treatment of neurodegenerative disorders. […] JNK pathway is also involved in pathological process in a mouse model of Parkinson's disease (Xia et al., 2001).
# Given these potential tissue distributions and links to neuroprotection, JNK3 inhibitors should provide useful investigational tools to study the role of this kinase in several diseases including, arthritis, stroke, myocardial infarction, ischemic injury and Parkinson's disease.
# A homogeneous AlphaScreen is developed to measure the activity of JNK3. AlphaScreen is a two bead-based proximity-dependent chemical energy transfer luminescent assay platform. The phosphorylation of a biotinylated c-jun substrate by JNK3 can be detected with an antibody raised against phosphorylated c-jun. This process brings streptavidin donor beads and Protein-A acceptor beads to within a proximity range of <200 nm, and subsequently lead a chemical luminescent reaction upon exciting donor beads with 680 nm laser excitation light. Inhibition of JNK3 activity by small molecules and subsequent decrease in the antibody binding to biotinylated c-jun could attenuate or abolish this chemical luminescent reaction.
# Yang DD, Kuan CY, Whitmarsh AJ, Rincon M, Zheng TS, Davis RJ, Rakic P and Flavell RA (1997) Absence of excitotoxicity-induced apoptosis in the hippocampus of mice lacking the Jnk3 gene. Nature 389:865-870. [PMID: 9349820]
# Herdegen T, Claret FX, Kallunki T, Martin-Villalba A, Winter C, Hunter T, and Karin M (1998) Lasting N-terminal phosphorylation of c-Jun and activation of c-Jun N-terminal kinases after neuronal injury. J.Neurosci. 18:5124-5135. [PMID: 9651196]
# Xia XG, Harding T, Weller M, Bieneman A, Uney JB and Schulz JB (2001) Gene transfer of the JNK interacting protein-1 protects dopaminergic neurons in the MPTP model of Parkinson's disease. Proc.Natl.Acad.Sci.U.S.A. 98:10433-10438.
# NCGC Assay Protocol Summary:
# GST-cJun (1-79) (Stratagene, La Jolla CA, #205145) was biotnylated by PerkinElmer (PerkinElmer-BioSignalInc. Montreal, Canada) and was detectable by the streptavidin Donor beads. Anti-(phospho)cJun (Ser73) antibody was from UpState (Charlottesvilles, VA, #06-659). JNK3-containing lysates were generated from HepG2 cells and pre-activated by interleukin1-beta and tumor necrosis factor alpha. All reagents were stored at -20 C before using. Phosphorylated biotinylated-GST-cJun was recognized by Anti-(phospho)cJun (Ser73) antibody and this process brings acceptor and donor beads together. Therefore JNK3 phosphorylation of cJun can be measured by Alpha reading by EnVision (PerkinElmer, Boston, MA).
# The composition of kinase buffer was (in mM) 20 tris- HCl (pH 7.6) 10 MgCl2, 1 DTT, and 0.1 Na3VO4 and 0.01% Tween-20. Beads were diluted in detection buffer containing (in mM) 20 tris-HCl (pH 7.7), 20 NaCl and 80 EDTA and 0.3% BSA. The assay was performed at room temperature. All compounds were screened as titrations from 0.6 nM to 46 uM final concentration. The assay was performed in 1536-well format (white solid bottom and untreated) as follows:
# Sequence,Parameter,Value,Description
# 1,Reagent,3 uL,Biotin-GST-cJun, Anti-(phospho)cJun and pre-activated JNK3-containing lysates
# 2,Compound,23 nL,Final concentration was 0.6nM to 46uM
# 3,Time,15 minutes,Room Temperature
# 4,Reagent,1 uL,ATP final concentration 10uM
# 6,Reagent,0.5 uL,2ng/well bead mixture
# […]
# Potency means the concentration at half of the fitted maximal effect.
row,Structure (SMILES),Potency
1,CCCc1ncc(C[n+]2ccccc2C)c(N)n1,inactive
2,CNCCc1ccccn1,inactive
3,O=C1C(CCS(=O)c2ccccc2)C(=O)N(c2ccccc2)N1c1ccccc1 (stereo not given),inactive
4,c1ccc(CC2=NCCN2)cc1,inactive
5,CC[C@H](c1ccc(O)cc1)[C@@H](CC)c1ccc(O)cc1,inactive
6,N=C(N)N1CCc2ccccc2C1,inactive
7,CCCCNc1ccc(C(=O)OCCOCCOCCOCCOCCOCCOCCOCCOCCOC)cc1,inactive
8,CCCN(CCC)S(=O)(=O)c1ccc(C(=O)O)cc1,inactive
9,CCN(CC)CCNC(=O)COc1ccc(OC)cc1,inactive
10,CN1CCC(OC(c2ccccc2)c2ccccc2)CC1,inactive
11,Cc1cc(-c2ccccc2)nnc1NCCN1CCOCC1,inactive
12,CC(C)(C)NC[C@H](O)COc1nsnc1N1CCOCC1,inactive
13,O=C(O)CCC(=O)Nc1ccc(S(=O)(=O)Nc2nccs2)cc1,inactive
14,Oc1ccc(Cl)cc1Cc1cc(Cl)ccc1O,inactive
15,O=C(CCCN1CC=C(n2c(=O)[nH]c3ccccc32)CC1)c1ccc(F)cc1,inactive
16,CCOc1ccc(NC(C)=O)cc1,inactive
17,CC(C)(C)NC[C@H](O)COc1cccc2c1CCCC2=O,inactive
18,Nc1ccc(S(=O)(=O)Nc2cnc3ccccc3n2)cc1,inactive
19,CCc1cc(Cl)c(OC)c(C(=O)NC[C@@H]2CCCN2CC)c1O,inactive
20,CCc1oc2ccccc2c1C(=O)c1cc(Br)c(O)c(Br)c1,inactive

row,Structure (SMILES),Potency
1,O=C(O)CCc1nc2ccccc2[nH]1,inactive
2,NC(=O)c1ccccc1O,inactive
3,Oc1c(Cl)cc(Cl)c(Cl)c1Cc1c(O)c(Cl)cc(Cl)c1Cl,inactive
4,CCCCc1cc2ccccc2c(OCCN(C)C)n1,inactive
5,C/C=C/c1ccc(O)c(OC)c1,inactive
6,COc1cc(N)c(Cl)cc1C(=O)NC1CCN(Cc2ccccc2)CC1,inactive
7,COc1ccc(C(=O)c2ccccc2)c(O)c1,inactive
8,COc1cc(NS(=O)(=O)c2ccc(N)cc2)ncn1,inactive
9,CCN(CC)CCNc1ccc(CO)c2sc3ccccc3c(=O)c12,inactive
10,CCOC(=O)Nc1ccc2c(c1)N(C(=O)CCN1CCOCC1)c1ccccc1S2,inactive
11,NS(=O)(=O)Cc1noc2ccccc12,inactive
12,CCOc1ccccc1C(N)=O,inactive
13,CCN(CC)CCNC(=O)c1cc(Br)c(N)cc1OC,inactive
14,CCOC(=O)c1ccc(N)cc1,inactive
15,CNCCCCOc1ccccc1Cc1ccccc1,inactive
16,CN1CCc2cccc3c2[C@H]1Cc1ccc(O)c(O)c1-3,6.31 µM (active)
17,CN1CCC[C@@H]1CCO[C@](C)(c1ccccc1)c1ccc(Cl)cc1,inactive
18,Cc1c(-c2ccccc2)oc2c(C(=O)OCCN3CCCCC3)cccc2c1=O,inactive
19,COc1ccc(C(Cl)=C(c2ccc(OC)cc2)c2ccc(OC)cc2)cc1,inactive
20,NCCNc1cccc2ccccc12,inactive
